Compounds without any hit were thinned out: in the full panel of roughly 79,000, 15% have a hit. Calls of active or inactive are those of the source. No stated cut-off is given here; in the data, active means growth inhibition above about 70%; inactive means the rest.
Columns and labels:
[1] = NCI Yeast Anticancer Drug Screen. Data for the rad52 strain (AID 147);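 further: 0% = growth of vehicle-treated control cultures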; conditions: S. cerevisiae rad52 mutant growth inhibition, hits give high values
Outline: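 Growth of repair-deficient yeast cells was compared between compound-treated and vehicle-treated cultures to give percent inhibition.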

[2] = NCI Yeast Anticancer Drug Screen. Data for the mgt1 strain (AID 153); conditions: S. cerevisiae mgt1 mutant growth inhibition, hits give high values
Outline: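 Compounds were applied to mgt1 mutant yeast, and growth was then compared against vehicle-treated control cultures to give percent inhibition.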

[3] = NCI Yeast Anticancer Drug Screen. Data for the rad50 strain (AID 155);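 further: 0% = growth of vehicle-only cultures of the same strain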; conditions: S. cerevisiae rad50 strain growth inhibition, hits give high values
Outline: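 Readout: growth inhibition relative to vehicle-treated cultures. Compound exposure was carried out in a genetically defined yeast strain deficient in DNA damage repair.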

[4] = NCI Yeast Anticancer Drug Screen. Data for the mec2-1 strain (AID 157); conditions: S. cerevisiae mec2-1 strain, hits give high values
Outline: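 Compounds were applied to mec2-1 yeast cells. Their growth was then compared with that of vehicle-treated cultures to give growth inhibition.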

[5] = NCI Yeast Anticancer Drug Screen. Data for the rad14 strain (AID 159);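 further: 0% = growth of vehicle-treated control cultures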; conditions: S. cerevisiae rad14 strain growth inhibition, hits give high values
Outline: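 Growth inhibition vs vehicle controls; genetically altered yeast strain (DNA damage repair defect) treated with test compounds.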

[6] = NCI Yeast Anticancer Drug Screen. Data for the sgs1 mgt1 strain (AID 161);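 further: 0% = growth of cultures given vehicle only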; conditions: S. cerevisiae sgs1 mgt1 strain, hits give high values
Outline: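 This yeast growth screen uses a strain with defined DNA-repair lesions; compound-treated growth is compared with vehicle-treated growth.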

[7] = NCI Yeast Anticancer Drug Screen. Data for the CLN2oe strain (AID 163);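 further: 0% = growth of vehicle-only control cultures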; conditions: S. cerevisiae CLN2oe strain, hits give high values
Outline: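 Cells of an engineered yeast line with disturbed cell-cycle regulation are treated with compound. Inhibition of growth is then calculated relative to the vehicle-treated reference.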

[8] = NCI Yeast Anticancer Drug Screen. Data for the cln2 rad14 strain (AID 165);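 further: 0% = growth equal to vehicle treated cultures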; conditions: S. cerevisiae cln2 rad14 strain, hits give high values
Outline: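 Strain: cln2 rad14 yeast, altered in cell cycle control and DNA damage repair. Read-out: growth inhibition vs vehicle.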

[9] = NCI Yeast Anticancer Drug Screen. Data for the bub3 strain (AID 167); conditions: S. cerevisiae bub3 mutant strain, hits give high values
Outline: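 Readout: yeast growth inhibition, expressed relative to vehicle-only wells. The test organism is a mutant strain from a panel with lesions in DNA repair or checkpoint genes.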

[10] = NCI Yeast Anticancer Drug Screen. Data for the wt2 strain (AID 169);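 further: 0% = growth of vehicle-treated yeast cultures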; conditions: S. cerevisiae wt2 strain growth inhibition, hits give high values
Outline: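 Growth of compound-treated yeast is measured and expressed as inhibition relative to vehicle-only controls.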

[11] = NCI Yeast Anticancer Drug Screen. Data for the sgs1 strain (AID 173);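 further: 0% = growth of vehicle-only control cultures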; conditions: S. cerevisiae sgs1 mutant, hits give high values
Outline: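 Strain with an altered DNA repair or cell cycle pathway exposed to compound. Growth then measured. Value = inhibition versus vehicle control.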

[12] = NCI Yeast Anticancer Drug Screen. Data for the mlh1 rad18 strain (AID 175); conditions: S. cerevisiae mlh1 rad18 strain growth inhibition, hits give high values
Outline: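 A repair-deficient yeast strain is exposed to test compound, and growth is scored relative to vehicle-treated controls.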

[13] = NCI Yeast Anticancer Drug Screen. Data for the rad18 strain (AID 177); conditions: S. cerevisiae rad18 mutant growth inhibition, hits give high values
Outline: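 DNA-repair-defective yeast; compound treatment; growth inhibition scored against vehicle.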

[14] = NCI Yeast Anticancer Drug Screen. Data for the wt1 strain (AID 149);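 further: 0% = growth of vehicle-treated wt1 cultures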; conditions: S. cerevisiae wt1 strain (SPY 50644) growth inhibition, hits give high values
Outline: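 Growth inhibition read against vehicle controls after compound exposure of the wt1 yeast strain.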

[15] = NCI Yeast Anticancer Drug Screen. Data for the rad50EPP+ strain (AID 151);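 further: 0% = growth of vehicle-treated control cultures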; conditions: S. cerevisiae rad50 mutant strain, hits give high values
Outline: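 Measured: growth inhibition of rad50EPP+ yeast. Reference: vehicle-treated controls. Screen uses strains with defined genetic alterations in DNA damage repair or cell cycle control.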

[16] = NCI Yeast Anticancer Drug Screen. Data for the mlh1 strain (AID 171);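 further: 0% = growth of vehicle-treated control cultures of the same strain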; conditions: S. cerevisiae mlh1 strain growth inhibition, hits give high values
Outline: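 Test agents were incubated with yeast bearing a defined DNA damage repair or cell cycle control alteration; values are growth inhibition normalised to vehicle-treated cultures.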

[17] = at 5.0 µM (retest, dose inferred, filed as 0.5)
[18] = at 50.0 µM (retest, dose inferred, filed as 5.0)

Measured: growth inhibition

CC1CCC2(NC1)OC1CC3C4CCC5CC(OC6OC(CO)C(OC7OC(CO)C(O)C(OC8OCC(O)C(O)C8O)C7OC7OC(CO)C(O)C(O)C7O)C(O)C6O)CCC5(C)C4CCC3(C)C1C2C (stereo unspecified)
active: [1]; at 100.0 µM 76% | [3]; [18] 98% | [4]; [18] 97% | [5]; at 100.0 µM 77% | [6]; [18] 93% | [9]; [18] 74% | [10]; at 100.0 µM 99% | [12]; [18] 97% | [12]; at 50.0 µM 87.6%
inactive: [1]; at 1.2 µM 30% | [1]; at 3.7 µM 8% | [1]; at 11.0 µM 12% | [1]; at 33.0 µM 0% | [2]; at 1.2 µM -2% | [2]; at 3.7 µM -10% | [2]; at 11.0 µM -11% | [2]; at 33.0 µM -11% | [2]; at 100.0 µM 44% | [3]; at 1.2 µM -2% | [3]; at 3.7 µM -16% | [3]; [17] 1% | [3]; at 11.0 µM -14% | [3]; at 33.0 µM -6% | [3]; at 50.0 µM 28.9% | [3]; at 100.0 µM 62% | [4]; at 1.2 µM 13% | [4]; at 3.7 µM -14% | [4]; [17] 13% | [4]; at 11.0 µM -15% | [4]; at 33.0 µM 2% | [4]; at 50.0 µM 6.1% | [4]; at 100.0 µM 14% | [5]; at 1.2 µM 18% | [5]; at 3.7 µM 6% | [5]; at 11.0 µM -5% | [5]; at 33.0 µM -18% | [6]; [17] 1% | [6]; at 50.0 µM -24.1% | [7]; at 1.2 µM -15% | [7]; at 3.7 µM -14% | [7]; at 11.0 µM -10% | [7]; at 33.0 µM -4% | [7]; at 100.0 µM 46% | [8]; [17] -19% | [8]; [18] 68% | [8]; at 50.0 µM 28.8% | [9]; at 1.2 µM 0% | [9]; at 3.7 µM -19% | [9]; [17] 10% | [9]; at 11.0 µM -27% | [9]; at 33.0 µM -10% | [9]; at 50.0 µM 11.1% | [9]; at 100.0 µM 45% | [10]; at 1.2 µM -7% | [10]; at 3.7 µM -20% | [10]; at 11.0 µM -22% | [10]; at 33.0 µM -11% | [11]; at 1.2 µM 2% | [11]; at 3.7 µM 0% | [11]; at 11.0 µM 2% | [11]; at 33.0 µM -4% | [11]; at 100.0 µM 61% | [12]; [17] 59% | [13]; at 1.2 µM 4% | [13]; at 3.7 µM -19% | [13]; at 11.0 µM -14% | [13]; at 33.0 µM -25% | [13]; at 100.0 µM 61%

CCOC(=O)C1([Se]c2ccccc2)CCCC1=O (stereo unspecified)
active: [14]; at 100.0 µM 91% | [15]; at 33.0 µM 87% | [15]; at 100.0 µM 96% | [2]; at 100.0 µM 85% | [3]; at 50.0 µM 84.2% | [3]; at 100.0 µM 92% | [4]; at 50.0 µM 71.8% | [5]; at 100.0 µM 94% | [6]; at 50.0 µM 84.2% | [9]; [18] 82% | [9]; at 50.0 µM 81.2% | [9]; at 100.0 µM 90% | [16]; at 100.0 µM 83% | [11]; at 33.0 µM 75% | [11]; at 100.0 µM 97% | [12]; [18] 87% | [12]; at 50.0 µM 76.6% | [13]; at 100.0 µM 91%
inactive: [14]; at 1.2 µM 16% | [14]; at 3.7 µM 19% | [14]; at 11.0 µM 24% | [14]; at 33.0 µM 50% | [15]; at 1.2 µM -7% | [15]; at 3.7 µM 14% | [15]; at 11.0 µM 44% | [2]; at 1.2 µM -4% | [2]; at 3.7 µM -5% | [2]; at 11.0 µM 4% | [2]; at 33.0 µM 32% | [3]; at 1.2 µM 17% | [3]; at 3.7 µM 15% | [3]; [17] 16% | [3]; at 11.0 µM 23% | [3]; at 33.0 µM 44% | [3]; [18] 63% | [4]; at 1.2 µM 1% | [4]; at 3.7 µM -6% | [4]; [17] -18% | [4]; at 11.0 µM 9% | [4]; at 33.0 µM 30% | [4]; [18] 43% | [4]; at 100.0 µM -11% | [5]; at 1.2 µM -9% | [5]; at 3.7 µM 1% | [5]; at 11.0 µM -11% | [5]; at 33.0 µM 25% | [6]; [17] -3% | [6]; [18] 59% | [7]; at 1.2 µM 2% | [7]; at 3.7 µM 6% | [7]; at 11.0 µM 16% | [7]; at 33.0 µM 11% | [7]; at 100.0 µM 68% | [9]; at 1.2 µM -4% | [9]; at 3.7 µM 0% | [9]; [17] 10% | [9]; at 11.0 µM -13% | [9]; at 33.0 µM 13% | [16]; at 1.2 µM 8% | [16]; at 3.7 µM 6% | [16]; at 11.0 µM 33% | [16]; at 33.0 µM 58% | [11]; at 1.2 µM 22% | [11]; at 3.7 µM 42% | [11]; at 11.0 µM 56% | [12]; [17] 34% | [13]; at 1.2 µM 9% | [13]; at 3.7 µM 21% | [13]; at 11.0 µM 30% | [13]; at 33.0 µM 65%

CN(C)CCC(C(=O)C(Br)Br)(c1ccccc1)c1ccccc1
inactive: [14]; at 1.2 µM -2% | [14]; at 3.7 µM -1% | [14]; at 11.0 µM 26% | [15]; at 1.2 µM -2% | [15]; at 3.7 µM -5% | [15]; at 11.0 µM -1% | [15]; at 33.0 µM 21% | [2]; at 1.2 µM -1% | [2]; at 3.7 µM 0% | [3]; at 1.2 µM 0% | [3]; at 3.7 µM 12% | [3]; [17] 16% | [4]; at 1.2 µM 3% | [4]; at 3.7 µM 2% | [4]; [17] 16% | [4]; [18] 38% | [5]; at 1.2 µM 7% | [5]; at 3.7 µM 30% | [6]; [17] 40% | [7]; at 1.2 µM 0% | [7]; at 3.7 µM 12% | [8]; [17] 19% | [9]; at 1.2 µM -6% | [9]; at 3.7 µM 0% | [9]; [17] -69% | [10]; at 1.2 µM 0% | [10]; at 3.7 µM 2% | [16]; at 1.2 µM 2% | [16]; at 3.7 µM 1% | [16]; at 11.0 µM 61% | [12]; [17] 33% | [13]; at 1.2 µM 2% | [13]; at 3.7 µM 11%
active: [14]; at 33.0 µM 98% | [14]; at 100.0 µM 99% | [15]; at 100.0 µM 72% | [2]; at 11.0 µM 96% | [2]; at 33.0 µM 99% | [2]; at 100.0 µM 99% | [3]; at 11.0 µM 82% | [3]; at 33.0 µM 99% | [3]; [18] 99% | [3]; at 50.0 µM 98.8% | [3]; at 100.0 µM 99% | [4]; at 11.0 µM 96% | [4]; at 33.0 µM 99% | [4]; at 50.0 µM 99.3% | [4]; at 100.0 µM 100% | [5]; at 11.0 µM 95% | [5]; at 33.0 µM 99% | [5]; at 100.0 µM 99% | [6]; [18] 99% | [6]; at 50.0 µM 97.3% | [7]; at 11.0 µM 74% | [7]; at 33.0 µM 99% | [7]; at 100.0 µM 98% | [8]; [18] 99% | [8]; at 50.0 µM 99.1% | [9]; at 11.0 µM 94% | [9]; at 33.0 µM 99% | [9]; [18] 98% | [9]; at 50.0 µM 99.5% | [9]; at 100.0 µM 99% | [10]; at 11.0 µM 73% | [10]; at 33.0 µM 99% | [10]; at 100.0 µM 99% | [16]; at 33.0 µM 99% | [16]; at 100.0 µM 100% | [12]; [18] 99% | [12]; at 50.0 µM 99% | [13]; at 11.0 µM 88% | [13]; at 33.0 µM 99% | [13]; at 100.0 µM 99%

Reference: PubChem BioAssay (NCI)
